From the supplement of paper PMC8047044 come the findings set out here.

Counter-ions that a name gives are not always drawn.

In the experiment the test system is Neuro-2a. The experiment can be described thus: neurite formation score, plate-normalized to DMSO control mean 5.04 (score (0-8 scale)); higher = more or longer neurites. To be noted: 1 µM. As to the method: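 Neuro-2a mouse neuroblastoma cells in PLL-coated 96-well plates were pre-treated for 1 h in DMEM(+) with each kinase inhibitor at 1 µM, then switched to serum-free DMEM(-) with inhibitor to induce neurite outgrowth and fixed about 2-3 h later. Three blinded observers scored neurite formation from 0 (no neurites) to 8 (long neurites on almost all cells).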
As for `CN(C)S(=O)(=O)c1ccc2c(c1)/C(=C/c1cc3c([nH]1)CCCC3)C(=O)N2`, the neurite formation score came out at 4.54.

In turn, `Cn1cc(-c2ccc3ncc(Cc4ccc5ncccc5c4)n3n2)cn1` yielded a neurite formation score of 4.63. The compound `COc1cc2c(Oc3ccc(NC(=O)C4(C(=O)Nc5ccc(F)cc5)CC4)cc3F)ccnc2cc1OCCCN1CCOCC1` yielded a neurite formation score of 3.24. The figure for `COc1cc(-c2cc(-c3ccc(N4CCNCC4)cc3)cnc2C)cc(OC)c1OC` is 4.47. `O=c1cc(CN2CCOCC2)occ1OCCCCCSc1ccnc2cc(C(F)(F)F)ccc12` registered a neurite formation score of 4.21. The figure for `CC(C)(C)Cn1c(N)nc2ccc(-c3[nH]c(C(C)(C)C)nc3-c3ccc(F)cc3)nc21` is 4.57; for `Cn1cc(C2=C(c3cn(CCCSC(=N)N)c4ccccc34)C(=O)NC2=O)c2ccccc21` [Ro 31-8220 Mesylate] it is 4.54. As to `COc1cc2nccc(Oc3ccc(NC(=O)C4(C(=O)Nc5ccc(F)cc5)CC4)cc3)c2cc1OC`, the neurite formation score came out at 3.57. The figure for `COc1cc2nccc(Oc3ccc(NC(=O)Nc4ccc(F)cc4F)c(F)c3)c2cc1OC` is 5.24; for `O=C(Nc1ccc2[nH]nc(-c3ccncc3)c2c1)[C@@H]1CCN(CC(=O)N2CCN(c3ccc(-c4ncccn4)cc3)CC2)C1` it is 3.8. The figure for `S=C(NCc1ccc2c(c1)OCO2)N1CCN(c2ncnc3c2oc2ccccc23)CC1` [Amuvatinib (MP-470, HPK 56)] is 4.69; for `Nc1nccc(-c2c(-c3ccc(F)cc3)ncn2C2CCCCC2)n1` it is 5.02. The figure for `Oc1cccc(-c2nc(N3CCOCC3)c3oc4ncccc4c3n2)c1` is 5.24; for `CC(C)(C#N)c1ccc(N2C(=O)OCc3cnc4ccc(-c5cnc6ccccc6c5)cc4c32)cc1` it is 3.63; for `O=C(Nc1c[nH]nc1-c1nc2ccc(CN3CCOCC3)cc2[nH]1)NC1CC1` it is 4.02. For `O=C(O)CCC(=O)Nc1ccc(Br)cn1` [Bikinin], the neurite formation score was 4.54. To `CN(C)C/C=C/C(=O)Nc1cc2c(Nc3ccc(F)c(Cl)c3)ncnc2cc1O[C@H]1CCOC1` [Afatinib dimaleate] belongs 4.91; to `O=C(Nc1cc(C(F)(F)F)cc(C(F)(F)F)c1)c1cc(Cl)ccc1O`, 2.8; to `CCn1c2ccccc2c2cc(Nc3ccnc(NCCCN4CCOCC4)n3)ccc21`, 3.54. The figure for `CNc1nc(Nc2ccc(C(=O)N3CCOCC3)cc2OC)ncc1Cl` is 4.96; for `N#CC[C@H](C1CCCC1)n1cc(-c2ncnc3[nH]ccc23)cn1` [Ruxolitinib phosphate] it is 5.02. On to `Cc1ccccc1CN1C2=NCCN2C(=O)C2=C1CCN(Cc1ccccc1)C2`, for which the neurite formation score stood at 4.63. The figure for `COc1cc2ncc(-c3ccccc3)nc2cc1OC` [Tyrphostin AG 1296] is 5.24; for `Cc1ncc(CCCN(C)C)cc1Nc1ncc2c(n1)-c1ccc(C(F)(F)F)cc1NC(=S)C2` it is 5.29. As for `COc1cc2ncnc(Nc3cccc(Cl)c3)c2cc1OC`, the neurite formation score was determined as 3.57. To `Cc1cc(Nc2cc(N3CCN(C)CC3)nc(/C=C/c3ccccc3)n2)n[nH]1` [ENMD-2076 L-(+)-Tartaric acid] belongs 3.8; to `CN1CCN(c2ccc(Nc3cc(-c4cccc(-n5ccc6cc(C7CC7)cc(F)c6c5=O)c4CO)cn(C)c3=O)nc2)CC1`, 5.63; to `NC1(c2ccc(-c3nc4ccn5c(=O)[nH]nc5c4cc3-c3ccccc3)cc2)CCC1` [MK-2206 dihydrochloride], 4.24. The figure for `O=C1NC(=O)C(c2ccccc2[N+](=O)[O-])=C1Nc1ccc(O)c(Cl)c1` is 3.9; for `CN1CCC(COc2cnc(-c3cccc(Cn4nc(-c5cccc(C#N)c5)ccc4=O)c3)nc2)CC1` it is 3.69. As to `CCOc1cc(C(=O)N2CCC(N3CCN(C)CC3)CC2)ccc1Nc1ncc2c(n1)N(C1CCCC1)c1ccccc1C(=O)N2C`, the neurite formation score is 4.02. To `COc1ncc(-c2ccc3nccc(-c4ccnnc4)c3c2)cc1NS(=O)(=O)c1ccc(F)cc1F` belongs 2.63; to `CC(C)CC(=O)Nc1n[nH]c2c1CN(C(=O)C1CCN(C)CC1)C2(C)C`, 4.57; to `CCN1CCN(Cc2ccc(Nc3ncc(F)c(-c4cc(F)c5nc(C)n(C(C)C)c5c4)n3)nc2)CC1`, 4.57. Compound `O=C(NC1CCNCC1)c1n[nH]cc1NC(=O)c1c(Cl)cccc1Cl` showed a neurite formation score of 5.57. With `O=C(Cc1ccc(-c2ccc(OCCN3CCOCC3)cc2)cn1)NCc1ccccc1`, the neurite formation score was -0.529. The figure for `COc1nccc(-c2c(-c3ccc(F)cc3)ncn2C2CCC(O)CC2)n1` (stereo not given) is 5.36; for `N=C(N)NCCC(=O)O` [3-Guanidinopropionic Acid] it is 5.21; for `CCCS(=O)(=O)Nc1ccc(F)c(C(=O)c2c[nH]c3ncc(-c4ccc(Cl)cc4)cc23)c1F` [Vemurafenib (PLX4032, RG7204)] it is 3.91. The compound `Cc1cccc(CC(=O)N2CCc3c2ccc(-c2cn(C)c4ncnc(N)c24)c3F)n1` had a neurite formation score of 4.21.
